Drawing on PubChem BioAssay AID624351 (Southern Research Specialized Biocontainment Screening …, 2012), this text covers IC50 and inhibition for 114 molecules.

In general, IC50 refers to the point on the concentration scale where inhibition reaches its midpoint. Usually inhibition stands for the drop in the measured response relative to a control, in per cent.

Among all 2,400 compounds or so, about 1,400 (58%) were called active. So high a share suggests a set chosen from earlier hits. This is one part of the list. Unmarked numbers belong to inactive results.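 Rule for the calls: active = inhibition of 30% or more at any tested dose; inconclusive = primary hits over the limit that were never retested; inactive = the rest.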

This assay can be described thus: ADP Hunter readout inhibition without MgcRacGAP – biochemical, coupled enzyme counter-screen, artefact control for MgcRacGAP inhibitor project, dose response (AID 624351).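 For inhibition: 0% = median positive control wells and 100% = median negative control wells.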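 Note: signal is the ADP detection kit reading of free GDP without any GAP enzyme.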 The conditions noted are these: fluorescence, no MgcRacGAP; series mostly up to 80 µM.
For the molecule `COc1cccc(CNc2ccc3[nH]c(=O)[nH]c3c2)c1OCc1ccccc1Cl`, the half-inhibitory concentration (IC50) was 83.9 µM (active). Same read-out and setting: the value for `FC(F)(F)c1cccc(N2CCC(N=CN3CCCCCC3)=N2)c1` was 50 µM (active).

As to `Cc1ccc(O)c(N=Cc2cc(Cc3ccccc3)cc([N+](=O)[O-])c2O)c1`, the inhibition was -9.96% [at 20 µM]. As to `Cc1ccc(NC(=O)CCNCc2ccco2)cc1S(=O)(=O)N(C)C`, the IC50 result is “inactive”. Still for that read-out and setting: in the case of `Cc1cccc(Nc2c(-c3ccc(O)cc3)nc3ncccn23)c1` it was 31.7 µM (active); in that of `Nc1c(Cl)ncnc1N/N=C/c1ccc(O)cc1`, 15.1 µM (active); in that of `CCc1ccc(O)c(N=Cc2ccccc2O)c1`, 37.4 µM (active). On the same count and under the same terms, in the case of `Cc1cnc(NC(=O)CN2CCN(c3ccccc3F)CC2)s1` it was “inactive”; in that of `CCN(c1ccccc1)S(=O)(=O)c1ccc(OC)c(NC(=O)CNCCc2ccccc2)c1`, “inactive”; in that of `CC(C)[C@H](N[C@@H](C)c1ccccc1)c1c(O)ccc2ccccc12`, 17.4 µM (active). Same read-out and setting: the value for `OCCN1CCN(CC(O)COC(c2ccc(F)cc2)c2ccc(F)cc2)CC1` (centres undefined) was “inactive”; that for `COc1ccc2[nH]c3c(N4CCC(O)(c5cccc(C(F)(F)F)c5)CC4)ncnc3c2c1` was “inactive”.

Regarding `O=C(Nc1ccc(Nc2ccccc2)cc1)C1CC1`, the IC50 is 55.9 µM (active). Same read-out and setting: the value for `CC(C(=O)Nc1ccc(F)c(F)c1)N1CCN(C)CC1` (centres undefined) was “inactive”.

Turning to `COc1cc2c(cc1OC)C(/C=C/c1ccco1)=NCC2`, the IC50 result is “inactive”. With `CC1(C)CC(=O)C(C=Nc2ccc(O)cc2)=C(O)C1`, the half-inhibitory concentration (IC50) was 17.4 µM (active). As to `CC(=O)N1CCN(c2ccc(NCc3ccco3)cc2)CC1`, the IC50 was 13.1 µM (active).

As for `CC(C(=O)Nc1ccc2c(c1)OCO2)N1CCN(C)CC1` (centres undefined), the IC50 entry was “inactive”. Still for that read-out and setting: the value for `Oc1ccc(NC(=S)N=Nc2c(O)[nH]c3ccccc23)cc1` was 27.5 µM (active); that for `C=CCc1cc(Cl)ccc1OCCN(C)C` was “inactive”; that for `O=c1nc2s/c(=C\c3ccc(-c4ccccc4[N+](=O)[O-])o3)c(=O)n2nc1-c1ccccc1` was “inactive”. On the same count and under the same terms, in the case of `O=c1c2cc(F)ccc2sn1-c1ccccc1Cl` it was “inactive”; in that of `COc1cc(OC)c2cc[nH]c2c1`, 80.5 µM (active); in that of `Cc1ccc(CN2CCN(C(=O)CC(C)C)CC2)cc1`, “inactive”. Still for that read-out and setting: in the case of `O=C1NN(c2ccccc2)C(=O)C1=Cc1ccccc1O` it was “inactive”; in that of `CNc1c2cccc(C)c2nc2c(C(=O)NCCN(C)C)cccc12`, “inactive”. `COc1ccccc1COCC(O)CNCC1(N2CCCCC2)CCCCC1` (centres undefined): the IC50 result was “inactive”.

Take `O=S(=O)(O)c1cc(O)c(N=Nc2ccc(O)cc2O)c2ccccc12`: the half-maximal inhibitory concentration (IC50) is 30.7 µM (active). On the same count and under the same terms, the value for `CC(C(=O)NC(=O)NC1CCCCC1)N1CCN(c2ccc(O)cc2)CC1` (centres undefined) was 69.7 µM (active); that for `Cn1c(-c2ccccc2)cnc1NCc1ccc(-c2ccccc2)cc1` was “inactive”. On to `Cc1cc(OCc2nc3ccccc3s2)ccc1N`, for which the concentration for half-maximal inhibition (IC50) is 63.7 µM (active).

In the case of `CCCS(=O)(=O)N1CCN(CC2CC3C=CC2C3)CC1` (centres undefined), the IC50 result was “inactive”. Still for that read-out and setting: in the case of `Cc1c(C(=O)N/N=C/c2ccc(O)cc2)sc(=S)n1C` it was “inactive”; in that of `C=C1c2cccc(O)c2C(O)=C2C(=O)[C@]3(O)C(O)=C(C(N)=O)C(=O)[C@@H](N(C)C)[C@@H]3[C@@H](O)[C@H]12`, “inactive”. Same read-out and setting: in the case of `COc1ccc(CNCc2cccc(OC)c2OC)cc1Br` it was “inactive”; in that of `Cc1ccc(-c2n[nH]c(=S)n2/N=C/c2ccc(C(=O)O)cc2)cc1`, 69.7 µM (active). In the case of `Cn1cccc1CC(=O)N/N=C/C=C/c1ccco1`, the IC50 entry was “inactive”. Still for that read-out and setting: the value for `COc1ccc(/C=N/n2c(-c3n[nH]c4c3CCC4)n[nH]c2=S)c(OC)c1OC` was 65.7 µM (active); that for `C#CCOCCOCCOCCNc1nc(N2CCN(C(=O)CCCCCCCCCCNC(=O)[C@@H](CCSC)n3cc(CCO)nn3)CC2)nc(N2CCN(C(=O)CCCCCCCCCCNC(=O)[C@H](CO)n3cc(CCCCCN)nn3)CC2)n1` was “inactive”.

Regarding `COc1ccc2[nH]c3c(=O)n(CCCCC(=O)N4CCC(C(N)=O)CC4)c(=S)[nH]c3c2c1`, the half-inhibitory concentration (IC50) was 53.3 µM (active). On to `Cc1cc(Cl)cc(C)c1OCCOCCNCc1ccccc1`, for which the IC50 entry was “inactive”.

Regarding `CC(=O)C1=C(S(=O)(=O)c2ccc(C)cc2)CS(=O)(=O)C1`, the IC50 result is “inactive”. Still for that read-out and setting: in the case of `O=C1C=CC(=O)c2c(O)c(N3CCN(CCOCCO)CC3)c(Br)c(O)c21` it was “inactive”; in that of `COc1ccc(OC)c(CN2CCN(Cc3ccc(OC)c(OC)c3OC)CC2)c1`, “inactive”. In the case of `CN(C)c1nc(Oc2ccc(/C=N/O)cc2)nc(N(C)C)n1`, the IC50 result is “inactive”. On the same count and under the same terms, in the case of `Cc1sc2c3ccsc3ccc2[n+]1C` it was “inactive”.

On to `COC(=O)c1[nH]c2ccc(C)cc2c1NC(=O)Oc1ccccc1`, for which the IC50 entry is “inactive”. The same measure, in the same setting: the value for `C=CCc1cc(Cl)ccc1OCCn1ccnc1` was “inactive”; that for `COc1ccc(NC(=S)NCC2CCN(c3ccc(OC)cc3)C2)cc1` (centres undefined) was 52.5 µM (active); that for `COc1cc(/C=N/NC(=O)c2nnn(-c3nonc3N)c2C(C)C)ccc1O` was 40.7 µM (active). Still for that read-out and setting: in the case of `CC(=O)N1CCN(c2ccc(NCc3ccccc3)cc2)CC1` it was 8.44 µM (active); in that of `COc1cc(/C=C2\SC(=Nc3ccc(Cl)c(C(=O)O)c3)NC2=O)c(Br)c(Br)c1O`, 37.5 µM (active); in that of `O=C(Nc1ccc(N2CCCCC2)cc1)c1ccccc1`, “inactive”. On the same count and under the same terms, the value for `CC(=O)N1CCN(c2ccc(NCc3ccc(C(C)C)cc3)cc2)CC1` was 8.85 µM (active); that for `N#C/C(=C\c1cccnc1)C(=O)Nc1cccc2ccccc12` was “inactive”; that for `CCN(CC)c1ccc(/C=N/N2CCOCC2)cc1` was 40.3 µM (active). Regarding `CCOc1cc(/C=N/Nc2ncc(C)c(=O)[nH]2)ccc1O`, the IC50 was 38.9 µM (active). Still for that read-out and setting: the value for `CCN1/C(=C\c2ccc3ccccc3[n+]2CC)Sc2cc(C)ccc21` was “inactive”. Regarding `CCOC(=O)c1c(N)sc2c1CCS(=O)(=O)C2`, the IC50 entry was “inactive”. Still for that read-out and setting: the value for `Nc1ccc2ccc(O)cc2c1` was 31.5 µM (active); that for `COc1ccc(NC(=S)Nc2cccc3ccccc23)cc1OC` was “inactive”.

On to `CN(C)C(=S)N=c1ssc(=S)n1Cc1ccccc1`, for which the IC50 result was “inactive”. Still for that read-out and setting: the value for `Cc1[nH]nc(-c2ccc(O)c(C)c2O)c1-c1cnn(-c2ccccc2)c1` was 70.7 µM (active); that for `Oc1ccc(Nc2ncnc3ccccc23)cc1` was 15.8 µM (active); that for `COc1cc(CN(C)CCc2ccccn2)cc(OC)c1OC` was “inactive”. Same read-out and setting: the value for `c1cc2c(cc1CN1CCN(C3CCCCCC3)CC1)OCO2` was “inactive”; that for `COc1cccc(OC)c1NC(=O)CN1CCN(C)CC1` was “inactive”; that for `COc1ccc(CNCC(=O)Nc2ccccc2-n2cccc2)cc1` was “inactive”. The same measure, in the same setting: in the case of `N#CC1=C(S)N(c2ccccc2)C2(CCCCC2)NC1=O` it was “inactive”; in that of `O=C(CC(=O)Nc1ccc(Cl)c(Cl)c1)N/N=C/c1ccc(O)cc1`, 66.8 µM (active); in that of `Cc1ccc(NC(=O)CCC(=O)N/N=C/c2ccc(O)cc2O)cc1`, 61.8 µM (active). Regarding `COC(=O)c1cc(NCc2c(F)cccc2Cl)ccc1N1CCOCC1`, the IC50 result is “inactive”. Still for that read-out and setting: in the case of `COc1ccc(C=Nc2ccc3[nH]ncc3c2)c(O)c1` it was 38.4 µM (active); in that of `CC1(C)CC(NC(=O)N2c3ccccc3Sc3ccccc32)CC(C)(C)N1`, “inactive”; in that of `O=C1CC(SC(=S)C2CCCC2=O)C(=O)N1` (centres undefined), “inactive”. With `O=c1c2cc(F)ccc2sn1-c1ccccc1`, the IC50 entry was “inactive”. Same read-out and setting: in the case of `COc1ccc(N2CCC(CNC(=O)Nc3ccc(C)c(C)c3)C2)cc1` (centres undefined) it was “inactive”; in that of `COc1cc(/C=N/Nc2nc3ccccc3[nH]2)ccc1O`, 17.9 µM (active); in that of `Cc1c(O)ccc(/C(Cc2ccc3ccccc3n2)=N\O)c1O`, 76.5 µM (active). On the same count and under the same terms, the value for `CC(=O)Oc1ccc([N+](=O)[O-])cc1N1C(=O)c2ccccc2C1=O` was “inactive”. The same measure, in the same setting: in the case of `COc1cc(OC)c(Cl)cc1N` it was 43.9 µM (active); in that of `O=C(N/N=C/c1ccc(F)cc1)c1cc(-c2ccco2)nc2ccccc12`, “inactive”; in that of `COc1ccc2c3c(cccc13)N(C)N=C2C`, “inactive”. Consider `C#CCOCCOCCOCCNc1nc(N2CCN(C(=O)C([C@@H](C)O)n3cc([C@@H](N)CCCCN)nn3)CC2)nc(N2CCN(C(=O)[C@H](CO)n3cc([C@@H](N)C(C)C)nn3)CC2)n1` (some centres undefined), for which the IC50 result is “inactive”. On the same count and under the same terms, in the case of `CCOC(=O)c1[nH]c(=S)n(Cc2ccccc2)c1C(=O)OCC` it was 41.9 µM (active). Same read-out and setting: in the case of `CCc1nnc(N/N=C/c2c(C)[nH]c3ccccc23)n1N` it was 45.9 µM (active). Still for that read-out and setting: in the case of `CCN(CC)c1ccc(NC(=O)COC(=O)Cc2ccsc2)cc1` it was 42.9 µM (active).

Turning to `CN(C)CCNc1ccc2nnn3c4ccc(O)cc4c(=O)c1c23`, the IC50 entry was “inactive”.

As for `CCN(CC)c1ccc(/C=N\NC(N)=O)cc1`, the half-maximal inhibitory concentration (IC50) was 53.8 µM (active).

As for `COc1cc(/C=C/C(=O)OCC(=O)Nc2ccc(S(=O)(=O)N3CCCC3)cc2)ccc1O`, the IC50 is 45.7 µM (active).

`COc1cc(-c2nc3cnccn3c2Nc2c(C)cccc2C)ccc1O`: the concentration for half-maximal inhibition (IC50) was 52.8 µM (active). Same read-out and setting: in the case of `O=C(CCC(=O)Nc1ccc(F)cc1)N/N=C/c1ccc(O)cc1` it was 71.3 µM (active). The same measure, in the same setting: in the case of `CCn1c2ccccc2c2cc(N)ccc21` it was “inactive”; in that of `COC1=C(Nc2ccc(O)cc2)C(=O)c2ccccc2C1=O`, 30.7 µM (active). On to `Cc1ccc(C2=NN=C(NC(=O)CSc3nncn3C)SC2)cc1`, for which the IC50 entry was “inactive”. Regarding `COc1ccc(C2NC(=O)C(C#N)=C(S)N2c2ccccc2)cc1OC` (centres undefined), the IC50 result is “inactive”. The same measure, in the same setting: the value for `CN(C)c1cc2c3ccccc3n(C)c2cc1N` was 13.4 µM (active). Still for that read-out and setting: the value for `COc1cc(/C=C2\SC(=S)N(Nc3ccccc3)C2=O)ccc1O` was 75.4 µM (active); that for `CC(NCCCOc1cccc2ccccc12)c1ccccc1` (centres undefined) was “inactive”; that for `C=C1c2cccc(O)c2C(=O)C2C(=O)[C@]3(O)C(=O)C(C(N)=O)C(=O)[C@@H](N(C)C)[C@@H]3[C@@H](O)[C@H]12` (some centres undefined) was “inactive”. With `Cc1nc(Cl)cc(N/N=C/c2ccc(O)cc2O)n1`, the IC50 is 17.3 µM (active). In the case of `Clc1ccc(OCCOCCNCc2ccccc2)cc1Cl`, the IC50 result is “inactive”. Still for that read-out and setting: in the case of `C=CCn1c(SCC(C)=O)nnc1-c1cc(-c2ccccc2)sc1N` it was 50.1 µM (active); in that of `O=C(c1c(Cl)cccc1Cl)N1CCN(c2cccc3[nH]ccc23)CC1`, 50.9 µM (active). On the same count and under the same terms, in the case of `CCOC(=O)CCNC(C)C1COc2ccccc2O1` (centres undefined) it was “inactive”. In the case of `CSc1nc(C)c2c(n1)N(c1ccc(O)cc1)CC2`, the IC50 was 16.2 µM (active). For the molecule `COc1ccc(/C=N/Nc2cc(C)nc3ccc(OC)cc23)c(OC)c1`, the IC50 entry is “inactive”. In the case of `COc1cc(/C(C)=N/NC(=O)C(O)(c2ccccc2)c2ccccc2)ccc1O`, the IC50 was 79.7 µM (active). On the same count and under the same terms, in the case of `Cc1ccc(S(=O)(=O)c2cc(Nc3ccccc3)ccc2O)cc1` it was 68 µM (active); in that of `Cc1[nH]c2ccccc2c1-c1csc(NC(=O)CSCCO)n1`, “inactive”. Same read-out and setting: the value for `S=c1[nH]nc(-c2ccco2)n1/N=C/c1ccc(Cl)cc1` was 51.2 µM (active); that for `Cc1nc(N)sc1-c1ccccc1` was 80.8 µM (active).

Consider `COC(=O)C1=C(O)/C(=C\c2ccc(O)c(OC)c2)N=C1C`, for which the IC50 is 20 µM (active). On the same count and under the same terms, in the case of `C#CCOCCOCCOCCNc1nc(N2CCN(C(=O)[C@H](CCCCN)n3cc(CN)nn3)CC2)nc(N2CCN(C(=O)[C@H](CCCCN)n3cc(CN)nn3)CC2)n1` it was “inactive”.
